According to the supplement of paper PMC10849652:
Targets with a hit are over-represented here; the source holds about 8,800 in all. About 0.5% of all pairs of compound and target were hits. A number with no mark means an inactive call.

Assays:
Assay in all cases: log2 fold change, soluble protein after heating vs DMSO (PISA); higher = thermal stabilisation; K562 lysate, 10 uM; active = over 0.2 and 3.5 SD of the protein, either way, in both replicates (recomputed)
erlotinib = compound: C#Cc1cccc(Nc2ncnc3cc(OCCOC)c(OCCOC)cc23)c1 [erlotinib]
In short: (§1)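 The values are log-two fold changes in thermal stability compared with solvent controls and come from duplicates. They were obtained by TMTpro 16plex LC-MS/MS, with channel sums equalised, on the supernatant after 21,000xg for 90 min. That supernatant came from crude K562 extract at 1 mg/mL protein treated with 10 μM compound for 30 min, heated for 3 min across 48°C-58°C, pooled and brought to 0.5% NP-40 at 4°C.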

[1] = compound: C/C(=N\NC(=O)C1=CC(=CC=C1)S(=O)(=O)N2CCOCC2)/C3=C(C=CC(=C3)Cl)O
In short: as §1

[2] = compound: C1=CC(=CC=C1C2=NC3=C(N2)C=C(C=C3)C(=O)N)OC4=CC=C(C=C4)Cl
In short: as §1

[3] = compound: C1=CC2=C(C=CC(=C2)/C=C\3/C(=O)NC(=NCC4=CC=CS4)S3)N=C1
In short: as §1

[4] = compound: C1=CC2=NC=CN=C2C=C1/C=C/3\C(=O)NC(=O)S3
In short: as §1

[5] = compound: C1=CC=C(C=C1)C2=NC(=C(N2)C3=CC=NC=C3)C4=CC(=C(C=C4)Cl)O
In short: as §1

[6] = compound: C1=CC=C2C(=C1)C3=NNC4=CC=CC(=C43)C2=O
In short: as §1

[7] = compound: C1CCN(C1)C(=O)NC2=CC=CC(=C2)NC3=NC=C(C(=N3)NCCC4=CN=CN4)Br
In short: as §1

[8] = compound: C1CN(CCC1(CC2=CC=C(C=C2)Cl)N)C3=NC=NC4=C3C=CN4
In short: as §1

IRAK-1-4 Inhibitor I = compound: C1COCCN1CCN2C3=CC=CC=C3N=C2NC(=O)C4=CC(=CC=C4)[N+](=O)[O-] [IRAK-1-4 Inhibitor I]
In short: as §1

ibrutinib = compound: C=CC(=O)N1CCC[C@@H](n2nc(-c3ccc(Oc4ccccc4)cc3)c3c(N)ncnc32)C1 [ibrutinib]
In short: as §1

[9] = compound: CC(=O)c1cnc2ccc(-c3cc(Cl)c(O)c(Cl)c3)nc2c1N[C@H]1CC[C@H](CN(C)C)CC1
In short: as §1

ralimetinib = compound: CC(C)(C)Cn1c(N)nc2ccc(-c3[nH]c(C(C)(C)C)nc3-c3ccc(F)cc3)nc21 [ralimetinib]
In short: as §1

[10] = compound: CC(C)(O)CC(=O)NCCn1ccc2ncnc(Nc3ccc(Oc4cccc(C(F)(F)F)c4)c(Cl)c3)c21
In short: as §1

[11] = compound: CC(C)C1=C2N=C(C=C(N2N=C1)NCC3=CC=CC=C3)NCCCCCCN
In short: as §1

[12] = compound: CC1=C(C(CC(=O)N1)C2=CC=C(C=C2)C(F)(F)F)C(=O)NC3=C(C=C4C(=C3)C=NN4)F
In short: as §1

[13] = compound: CC1=C(C2=C(C=C1)C(=O)C3=CC=CC=C3N2CCCN)C
In short: as §1

[14] = compound: CC1=C(C=C(C=C1)NC(=O)C2=CC(=CC=C2)C(C)(C)C#N)NC3=CC4=C(C=C3)N=CN(C4=O)C
In short: as §1

[15] = compound: CC1=C(C=C(C=C1)NC(=O)C2=CC(=CC=C2)N(C)C)NC(=O)C3=CC=C(C=C3)O
In short: as §1

[16] = compound: CC1=CC=C(C=C1)SC2=C3C=C(SC3=CN=C2)C(=O)N
In short: as §1

UniProt O95067, sequence (O95067 whole entry, looked up): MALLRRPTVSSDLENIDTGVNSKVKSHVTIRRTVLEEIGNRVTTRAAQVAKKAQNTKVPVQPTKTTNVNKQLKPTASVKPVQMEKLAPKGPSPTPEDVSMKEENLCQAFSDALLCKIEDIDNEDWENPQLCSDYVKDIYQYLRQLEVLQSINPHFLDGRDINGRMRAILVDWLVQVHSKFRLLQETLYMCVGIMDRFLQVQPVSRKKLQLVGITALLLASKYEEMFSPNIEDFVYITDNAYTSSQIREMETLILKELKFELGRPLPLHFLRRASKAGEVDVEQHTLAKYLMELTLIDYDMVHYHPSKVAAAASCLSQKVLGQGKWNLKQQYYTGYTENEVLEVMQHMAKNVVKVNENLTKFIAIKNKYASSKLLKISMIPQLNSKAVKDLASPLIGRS
UniProt Q8N7R7, sequence (Q8N7R7 whole entry, looked up): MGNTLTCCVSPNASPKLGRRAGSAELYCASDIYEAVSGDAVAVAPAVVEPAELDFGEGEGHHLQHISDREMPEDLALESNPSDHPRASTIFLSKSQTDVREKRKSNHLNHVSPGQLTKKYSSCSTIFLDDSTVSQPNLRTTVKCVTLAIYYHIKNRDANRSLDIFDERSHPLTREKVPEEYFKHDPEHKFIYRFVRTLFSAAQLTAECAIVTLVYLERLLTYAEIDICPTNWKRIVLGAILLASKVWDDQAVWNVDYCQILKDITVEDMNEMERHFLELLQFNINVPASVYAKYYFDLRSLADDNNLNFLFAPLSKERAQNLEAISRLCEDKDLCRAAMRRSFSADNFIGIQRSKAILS
UniProt P30307, sequence (P30307 whole entry, looked up): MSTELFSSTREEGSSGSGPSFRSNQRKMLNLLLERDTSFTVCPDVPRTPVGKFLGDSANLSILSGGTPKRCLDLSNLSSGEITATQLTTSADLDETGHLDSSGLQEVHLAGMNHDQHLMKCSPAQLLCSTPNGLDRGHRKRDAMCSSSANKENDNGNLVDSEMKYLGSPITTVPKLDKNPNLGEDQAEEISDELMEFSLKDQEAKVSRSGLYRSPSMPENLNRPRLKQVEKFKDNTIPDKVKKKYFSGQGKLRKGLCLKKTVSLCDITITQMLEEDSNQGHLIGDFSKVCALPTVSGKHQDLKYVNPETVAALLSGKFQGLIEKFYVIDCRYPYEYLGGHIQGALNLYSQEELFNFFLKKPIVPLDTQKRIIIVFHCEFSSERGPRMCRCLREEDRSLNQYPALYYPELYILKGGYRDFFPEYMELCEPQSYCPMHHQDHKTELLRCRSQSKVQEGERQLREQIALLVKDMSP
UniProt O60566, sequence (O60566 whole entry, looked up): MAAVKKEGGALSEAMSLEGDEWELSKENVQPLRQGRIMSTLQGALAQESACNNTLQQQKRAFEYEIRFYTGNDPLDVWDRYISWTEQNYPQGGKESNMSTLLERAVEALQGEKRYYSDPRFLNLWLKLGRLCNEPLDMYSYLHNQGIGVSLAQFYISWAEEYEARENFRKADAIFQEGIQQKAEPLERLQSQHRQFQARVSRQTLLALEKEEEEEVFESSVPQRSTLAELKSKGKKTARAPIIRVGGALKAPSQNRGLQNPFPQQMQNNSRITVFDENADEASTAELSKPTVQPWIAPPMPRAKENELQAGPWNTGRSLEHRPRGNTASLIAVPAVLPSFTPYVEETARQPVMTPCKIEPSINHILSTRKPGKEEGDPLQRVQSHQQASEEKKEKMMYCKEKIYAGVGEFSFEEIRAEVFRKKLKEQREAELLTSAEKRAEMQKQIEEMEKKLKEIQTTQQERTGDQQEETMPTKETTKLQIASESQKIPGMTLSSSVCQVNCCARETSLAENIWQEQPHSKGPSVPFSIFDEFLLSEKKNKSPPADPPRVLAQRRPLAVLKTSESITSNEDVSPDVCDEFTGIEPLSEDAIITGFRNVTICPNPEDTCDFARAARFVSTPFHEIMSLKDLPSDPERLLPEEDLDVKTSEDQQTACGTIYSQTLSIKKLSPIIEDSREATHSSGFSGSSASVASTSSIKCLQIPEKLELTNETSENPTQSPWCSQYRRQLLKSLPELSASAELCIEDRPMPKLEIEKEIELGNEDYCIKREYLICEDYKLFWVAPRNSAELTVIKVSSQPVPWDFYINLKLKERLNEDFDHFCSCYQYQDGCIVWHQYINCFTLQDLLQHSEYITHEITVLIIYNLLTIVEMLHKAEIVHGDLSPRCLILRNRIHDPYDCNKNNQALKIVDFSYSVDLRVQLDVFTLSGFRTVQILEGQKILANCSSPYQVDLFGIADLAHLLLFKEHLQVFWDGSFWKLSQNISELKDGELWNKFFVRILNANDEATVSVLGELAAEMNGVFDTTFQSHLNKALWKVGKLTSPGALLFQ
UniProt O95260, sequence (O95260 whole entry, looked up): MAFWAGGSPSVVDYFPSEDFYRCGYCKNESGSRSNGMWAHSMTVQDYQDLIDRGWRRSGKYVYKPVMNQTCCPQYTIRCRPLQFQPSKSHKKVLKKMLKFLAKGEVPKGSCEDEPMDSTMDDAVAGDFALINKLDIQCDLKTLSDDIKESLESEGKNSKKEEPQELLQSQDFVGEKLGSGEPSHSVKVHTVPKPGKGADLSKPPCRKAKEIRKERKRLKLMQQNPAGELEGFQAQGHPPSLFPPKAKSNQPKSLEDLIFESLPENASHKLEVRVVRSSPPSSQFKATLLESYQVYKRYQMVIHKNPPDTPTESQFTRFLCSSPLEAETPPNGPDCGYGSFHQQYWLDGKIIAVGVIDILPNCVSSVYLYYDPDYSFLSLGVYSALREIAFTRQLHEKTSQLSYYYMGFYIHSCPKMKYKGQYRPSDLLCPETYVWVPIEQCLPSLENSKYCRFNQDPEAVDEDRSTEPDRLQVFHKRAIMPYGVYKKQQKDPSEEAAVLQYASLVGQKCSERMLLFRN
UniProt Q96RR4, sequence (Q96RR4 whole entry, looked up): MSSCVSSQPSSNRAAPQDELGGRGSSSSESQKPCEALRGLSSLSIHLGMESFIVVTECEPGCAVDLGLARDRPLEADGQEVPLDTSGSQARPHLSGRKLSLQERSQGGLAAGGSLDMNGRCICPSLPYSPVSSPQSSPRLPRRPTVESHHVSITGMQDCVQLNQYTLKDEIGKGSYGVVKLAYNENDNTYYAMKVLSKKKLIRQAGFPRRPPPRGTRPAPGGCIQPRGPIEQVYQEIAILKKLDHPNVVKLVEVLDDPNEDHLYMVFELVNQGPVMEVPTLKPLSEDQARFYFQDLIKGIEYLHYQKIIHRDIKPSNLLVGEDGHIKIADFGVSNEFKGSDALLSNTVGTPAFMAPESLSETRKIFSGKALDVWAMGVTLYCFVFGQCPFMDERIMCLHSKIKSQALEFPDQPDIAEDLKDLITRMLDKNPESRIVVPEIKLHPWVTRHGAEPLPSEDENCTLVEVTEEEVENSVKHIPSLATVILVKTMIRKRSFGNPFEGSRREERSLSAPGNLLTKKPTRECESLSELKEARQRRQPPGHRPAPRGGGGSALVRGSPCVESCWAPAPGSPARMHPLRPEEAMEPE
UniProt P49918, sequence (P49918 whole entry, looked up): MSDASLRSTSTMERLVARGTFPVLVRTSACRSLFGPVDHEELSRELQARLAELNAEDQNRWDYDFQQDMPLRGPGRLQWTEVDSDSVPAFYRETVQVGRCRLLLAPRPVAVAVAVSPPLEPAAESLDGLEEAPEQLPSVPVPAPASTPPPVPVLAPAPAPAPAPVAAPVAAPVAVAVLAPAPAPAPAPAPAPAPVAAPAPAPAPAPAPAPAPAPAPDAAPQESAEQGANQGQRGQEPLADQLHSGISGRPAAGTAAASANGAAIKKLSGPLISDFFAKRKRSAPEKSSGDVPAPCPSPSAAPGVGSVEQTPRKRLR
UniProt Q14012, sequence (Q14012 whole entry, looked up): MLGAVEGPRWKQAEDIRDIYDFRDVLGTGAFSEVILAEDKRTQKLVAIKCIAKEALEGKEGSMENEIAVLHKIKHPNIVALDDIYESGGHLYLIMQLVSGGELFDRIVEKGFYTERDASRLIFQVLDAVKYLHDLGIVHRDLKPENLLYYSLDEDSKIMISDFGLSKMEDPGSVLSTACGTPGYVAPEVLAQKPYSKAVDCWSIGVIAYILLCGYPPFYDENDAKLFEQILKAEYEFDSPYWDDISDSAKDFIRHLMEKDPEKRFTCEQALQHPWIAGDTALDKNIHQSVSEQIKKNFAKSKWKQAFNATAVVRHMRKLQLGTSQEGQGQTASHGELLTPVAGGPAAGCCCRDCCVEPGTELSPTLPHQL
UniProt P15313, sequence (P15313 whole entry, looked up): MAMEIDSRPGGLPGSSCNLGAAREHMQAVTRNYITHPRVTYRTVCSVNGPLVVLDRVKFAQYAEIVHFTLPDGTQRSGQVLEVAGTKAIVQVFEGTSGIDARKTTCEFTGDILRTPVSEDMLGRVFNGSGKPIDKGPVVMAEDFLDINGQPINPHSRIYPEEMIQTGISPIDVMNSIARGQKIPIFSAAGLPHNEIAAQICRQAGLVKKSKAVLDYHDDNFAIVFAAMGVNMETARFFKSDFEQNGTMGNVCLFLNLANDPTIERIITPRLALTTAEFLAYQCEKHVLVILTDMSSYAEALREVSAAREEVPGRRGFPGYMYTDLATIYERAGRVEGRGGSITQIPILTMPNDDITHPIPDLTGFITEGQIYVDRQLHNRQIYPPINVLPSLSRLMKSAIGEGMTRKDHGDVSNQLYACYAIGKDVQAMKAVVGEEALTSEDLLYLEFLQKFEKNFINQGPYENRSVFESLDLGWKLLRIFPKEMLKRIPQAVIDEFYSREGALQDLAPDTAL
UniProt Q86WA6, sequence (Q86WA6 whole entry, looked up): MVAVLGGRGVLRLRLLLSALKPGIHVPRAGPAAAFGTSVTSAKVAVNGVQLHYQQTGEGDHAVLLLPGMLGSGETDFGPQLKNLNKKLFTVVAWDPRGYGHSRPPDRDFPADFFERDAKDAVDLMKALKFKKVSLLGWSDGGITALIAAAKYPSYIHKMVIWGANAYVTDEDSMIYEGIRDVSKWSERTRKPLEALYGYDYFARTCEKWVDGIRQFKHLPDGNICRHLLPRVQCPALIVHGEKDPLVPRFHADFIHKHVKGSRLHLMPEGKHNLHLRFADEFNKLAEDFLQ

Row | Target | log2 fold change (erlotinib) | log2 fold change [1] | log2 fold change [2] | log2 fold change [3] | log2 fold change [4] | log2 fold change [5] | log2 fold change [6] | log2 fold change [7] | log2 fold change [8] | log2 fold change (IRAK-1-4 Inhibitor I) | log2 fold change (ibrutinib) | log2 fold change [9] | log2 fold change (ralimetinib) | log2 fold change [10] | log2 fold change [11] | log2 fold change [12] | log2 fold change [13] | log2 fold change [14] | log2 fold change [15] | log2 fold change [16]
1 | CCDC47 (UniProt Q96A33) | 0.02 | 0.003 | -0.071 | 0.009 | 0.022 | -0.03 | -0.093 | -0.007 | 0.024 | 0.003 | 0 | 0.002 | 0.01 | -0.063 | -0.042 | 0.044 | -0.002 | 0.041 | 0.045 | -0.013
2 | CDC25C (UniProt P30307) | 0.007 | -0.157 | -0.061 | 0.042 | -0.031 | 0.026 | -0.148 | -0.035 | -0.058 | -0.039 | 0.006 | 0.01 | 0.013 | 0.091 | -0.027 | 0.026 | 0.059 | -0.022 | -0.004 | -0.019
3 | CHAF1A (UniProt Q13111) | -0.017 | -0.089 | -0.005 | -0.004 | -0.005 | 0.009 | -0.008 | -0.025 | 0.036 | -0.011 | 0.026 | -0.017 | 0.011 | 0.018 | 0.032 | 0.049 | -0.043 | 0.001 | 0.001 | 0.012
4 | CALB2 (UniProt P22676) | 0.021 | 0.045 | -0.04 | -0.103 | -0.077 | 0.02 | 0.043 | 0.056 | 0.065 | 0.08 | 0.085 | 0.016 | 0 | -0.083 | -0.093 | -0.025 | -0.116 | 0.028 | -0.039 | -0.014
5 | ATP6V1B1 (UniProt P15313) | -0.044 | 0.014 | 0.027 | -0.036 | 0.013 | -0.02 | 0.006 | -0.033 | 0.001 | 0.019 | -0.001 | 0 | 0.037 | -0.025 | -0.013 | 0.024 | -0.011 | 0.005 | 0.031 | -0.015
6 | ATP2B4 (UniProt P23634) | 0.021 | 0.023 | 0.012 | 0.024 | 0.019 | -0.015 | -0.018 | 0.017 | 0.045 | -0.028 | 0.06 | -0.026 | -0.056 | -0.029 | -0.018 | 0.033 | -0.034 | 0.089 | 0.051 | -0.003
7 | BPHL (UniProt Q86WA6) | -0.054 | -0.445 (active) | 0.033 | 0.089 | -0.135 | -0.071 | 0.118 | -0.063 | 0.082 | -0.033 | -0.073 | -0.016 | 0.047 | 0.06 | -0.045 | 0 | -0.015 | 0.025 | -0.004 | -0.002
8 | BLOC1S6 (UniProt Q9UL45) | -0.008 | 0.007 | 0.029 | 0.027 | 0.001 | 0.002 | -0.004 | 0.093 | -0.01 | -0.031 | 0.156 | -0.07 | 0.015 | 0.061 | -0.029 | 0.014 | -0.033 | -0.001 | -0.017 | 0.012
9 | CCNB2 (UniProt O95067) | 0.037 | 0.038 | 0.075 | -0.061 | -0.008 | 0.008 | -0.125 | -0.02 | 0.027 | 0.033 | -0.062 | 0.358 (active) | 0.028 | -0.028 | 0.023 | -0.011 | 0.017 | 0.022 | 0.037 | -0.079
10 | BUB1B isoform 3 (UniProt O60566) | 0.019 | 0.013 | -0.002 | -0.026 | 0.01 | 0.021 | -0.039 | -0.031 | -0.008 | -0.016 | 0.035 | -0.007 | 0.001 | 0.021 | 0.003 | -0.001 | 0.004 | -0.028 | 0.003 | 0.001
11 | CALM2 (UniProt P0DP24) | -0.089 | 0.042 | 0.062 | 0.028 | -0.117 | 0.094 | 0.001 | 0.039 | 0.118 | 0.221 | 0.262 | 0.004 | -0.014 | -0.238 | -0.07 | -0.044 | -0.101 | -0.013 | -0.099 | 0.004
12 | CDKN1C (UniProt P49918) | -0.021 | 0.34 | -0.015 | -0.159 | 0.065 | -0.032 | -0.461 (active) | 0.053 | 0.009 | 0.069 | 0.002 | -0.001 | 0.055 | -0.045 | 0.077 | 0.017 | 0.006 | -0.032 | 0.023 | 0.005
13 | CCNYL1 (UniProt Q8N7R7) | 0.026 | -0.101 | 0.084 | 0.06 | -0.04 | -0.042 | -0.002 | -0.051 | 0.049 | 0.026 | 0.047 | 0.007 | 0.019 | -0.032 | 0.012 | 0.027 | -0.023 | 0.028 | -0.027 | -0.006
14 | CAMK1 (UniProt Q14012) | -0.014 | -0.145 | 0.008 | 0 | 0.037 | -0.011 | 0.135 | 0 | 0.016 | 0.107 | 0.017 | 0.009 | 0.004 | -0.144 | -0.017 | -0.034 | -0.003 | 0.016 | -0.027 | 0.008
15 | ATE1 isoform 2 (UniProt O95260) | -0.022 | -0.01 | 0.002 | -0.063 | 0.027 | 0.007 | 0.021 | 0.054 | 0.013 | -0.038 | 0.056 | 0.001 | -0.006 | 0.063 | -0.016 | 0.048 | -0.001 | -0.04 | -0.004 | 0.011
16 | CAMKK2 (UniProt Q96RR4) | -0.033 | -0.028 | -0.045 | -0.057 | -0.014 | 0.005 | 0.002 | 0.135 | 0.033 | -0.027 | 0.052 | 0.231 (active) | 0.035 | -0.005 | 0.019 | -0.011 | -0.005 | -0.031 | 0.005 | 0.014
